Experiment in all cases: glycan array binding signal (z-score within array); higher = stronger binding
For experiment [1], the system named is GlcNAc(a1-6)Gal(b1-4)GlcNAc. Particulars: glycan notation: IUPAC condensed, linker removed; mutation: D138V, E140I. In short, it runs like this:
(§1)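 The binding signal is a Z-score computed within each array. Data were drawn from 3228 arrays in the Consortium for Functional Glycomics database, restricted to those with a known protein sequence. Scores were averaged over arrays of the same protein sequence at different concentrations or buffers, and over linkers, and negative values can be taken as non-binding.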

Experiment [2] has as its system GlcNAc(b1-2)Man(a1-3)[GlcNAc(b1-2)Man(a1-6)]Man(b1-4)GlcNAc(b1-4)GlcNAc. Particulars: glycan notation: IUPAC condensed, linker removed. In short, it runs like this:
as §1

For experiment [3], the system named is GlcNAc(b1-2)Man(a1-3)[GlcNAc(b1-4)][GlcNAc(b1-2)Man(a1-6)]Man(b1-4)GlcNAc(b1-4)[Fuc(a1-6)]GlcNAc. The conditions noted are these: glycan notation: IUPAC condensed, linker removed. In short, it runs like this:
as §1

In experiment [4] the test system is GlcNAc(b1-2)[GlcNAc(b1-4)]Man(a1-3)[GlcNAc(b1-4)][GlcNAc(b1-2)Man(a1-6)]Man(b1-4)GlcNAc(b1-4)GlcNAc. The conditions noted are these: glycan notation: IUPAC condensed, linker removed; mutation: R125K. An outline of the steps: as §1
The test system of experiment [5] is GlcNAc(b1-2)[GlcNAc(b1-6)]Man(a1-6)[GlcNAc(b1-2)Man(a1-3)][GlcNAc(b1-4)]Man(b1-4)GlcNAc(b1-4)GlcNAc. The conditions noted are these: glycan notation: IUPAC condensed, linker removed. In short, it runs like this: as §1
Experiment [6] concerns GlcNAc(b1-2)[GlcNAc(b1-6)]Man(a1-6)[GlcNAc(b1-4)][GlcNAc(b1-2)Man(a1-3)]Man(b1-4)GlcNAc(b1-4)GlcNAc. The conditions noted are these: glycan notation: IUPAC condensed, linker removed; mutation: R125K. An outline of the steps:
as §1

Experiment [7] relates to GlcNAc(b1-3)Gal(b1-4)GlcNAc(b1-2)[GlcNAc(b1-3)Gal(b1-4)GlcNAc(b1-6)]Man(a1-6)[GlcNAc(b1-3)Gal(b1-4)GlcNAc(b1-2)Man(a1-3)]Man(b1-4)GlcNAc(b1-4)GlcNAc. Particulars: glycan notation: IUPAC condensed, linker removed. In short, it runs like this:
as §1

Experiment [8] concerns GlcNAc(b1-2)Gal(b1-3)GalNAc. The conditions noted are these: glycan notation: IUPAC condensed, linker removed. In short, it runs like this:
as §1

The subject of experiment [9] is GlcNAc(b1-2)Man(a1-3)[GlcNAc(b1-4)][GlcNAc(b1-2)Man(a1-6)]Man(b1-4)GlcNAc(b1-4)GlcNAc. The conditions noted are these: glycan notation: IUPAC condensed, linker removed. An outline of the steps:
as §1

Experiment [10] deals with GlcNAc(b1-2)Man(a1-3)[GlcNAc(b1-2)Man(a1-6)]Man(b1-4)GlcNAc(b1-4)[Fuc(a1-6)]GlcNAc. Particulars: glycan notation: IUPAC condensed, linker removed. In short, it runs like this:
as §1

This is one part of a sample in which the strongest signals are shown more often than they occur.

We go through seven substances from the supplement of paper PMC8728848.

Sequence of Avaren (Actinomycete K97) (chain, as listed by the source): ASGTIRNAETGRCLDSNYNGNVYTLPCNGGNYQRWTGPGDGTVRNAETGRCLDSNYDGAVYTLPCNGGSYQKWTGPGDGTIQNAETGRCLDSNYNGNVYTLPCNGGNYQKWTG
Sequence of C3b (Homo sapiens), P01024 (P01024 23-667): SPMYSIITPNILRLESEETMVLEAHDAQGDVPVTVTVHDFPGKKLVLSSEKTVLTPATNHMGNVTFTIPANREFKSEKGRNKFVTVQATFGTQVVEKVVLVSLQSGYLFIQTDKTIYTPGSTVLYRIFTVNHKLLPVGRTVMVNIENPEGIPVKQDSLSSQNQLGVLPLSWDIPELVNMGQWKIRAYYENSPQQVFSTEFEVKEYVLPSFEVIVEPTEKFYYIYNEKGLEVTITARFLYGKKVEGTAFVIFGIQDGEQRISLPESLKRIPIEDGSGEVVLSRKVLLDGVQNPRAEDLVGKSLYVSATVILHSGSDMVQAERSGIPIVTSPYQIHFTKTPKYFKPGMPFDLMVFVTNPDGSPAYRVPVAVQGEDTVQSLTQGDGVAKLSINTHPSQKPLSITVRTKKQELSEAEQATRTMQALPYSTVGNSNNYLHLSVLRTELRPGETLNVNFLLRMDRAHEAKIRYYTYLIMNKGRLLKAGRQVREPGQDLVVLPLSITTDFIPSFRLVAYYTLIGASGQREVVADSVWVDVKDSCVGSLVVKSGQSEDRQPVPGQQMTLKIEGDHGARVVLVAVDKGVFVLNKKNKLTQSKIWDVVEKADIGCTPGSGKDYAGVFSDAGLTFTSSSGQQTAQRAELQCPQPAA
Sequence of Neurocan (Homo sapiens), O14594 (O14594 other isoform, or with tags, fused parts or gaps): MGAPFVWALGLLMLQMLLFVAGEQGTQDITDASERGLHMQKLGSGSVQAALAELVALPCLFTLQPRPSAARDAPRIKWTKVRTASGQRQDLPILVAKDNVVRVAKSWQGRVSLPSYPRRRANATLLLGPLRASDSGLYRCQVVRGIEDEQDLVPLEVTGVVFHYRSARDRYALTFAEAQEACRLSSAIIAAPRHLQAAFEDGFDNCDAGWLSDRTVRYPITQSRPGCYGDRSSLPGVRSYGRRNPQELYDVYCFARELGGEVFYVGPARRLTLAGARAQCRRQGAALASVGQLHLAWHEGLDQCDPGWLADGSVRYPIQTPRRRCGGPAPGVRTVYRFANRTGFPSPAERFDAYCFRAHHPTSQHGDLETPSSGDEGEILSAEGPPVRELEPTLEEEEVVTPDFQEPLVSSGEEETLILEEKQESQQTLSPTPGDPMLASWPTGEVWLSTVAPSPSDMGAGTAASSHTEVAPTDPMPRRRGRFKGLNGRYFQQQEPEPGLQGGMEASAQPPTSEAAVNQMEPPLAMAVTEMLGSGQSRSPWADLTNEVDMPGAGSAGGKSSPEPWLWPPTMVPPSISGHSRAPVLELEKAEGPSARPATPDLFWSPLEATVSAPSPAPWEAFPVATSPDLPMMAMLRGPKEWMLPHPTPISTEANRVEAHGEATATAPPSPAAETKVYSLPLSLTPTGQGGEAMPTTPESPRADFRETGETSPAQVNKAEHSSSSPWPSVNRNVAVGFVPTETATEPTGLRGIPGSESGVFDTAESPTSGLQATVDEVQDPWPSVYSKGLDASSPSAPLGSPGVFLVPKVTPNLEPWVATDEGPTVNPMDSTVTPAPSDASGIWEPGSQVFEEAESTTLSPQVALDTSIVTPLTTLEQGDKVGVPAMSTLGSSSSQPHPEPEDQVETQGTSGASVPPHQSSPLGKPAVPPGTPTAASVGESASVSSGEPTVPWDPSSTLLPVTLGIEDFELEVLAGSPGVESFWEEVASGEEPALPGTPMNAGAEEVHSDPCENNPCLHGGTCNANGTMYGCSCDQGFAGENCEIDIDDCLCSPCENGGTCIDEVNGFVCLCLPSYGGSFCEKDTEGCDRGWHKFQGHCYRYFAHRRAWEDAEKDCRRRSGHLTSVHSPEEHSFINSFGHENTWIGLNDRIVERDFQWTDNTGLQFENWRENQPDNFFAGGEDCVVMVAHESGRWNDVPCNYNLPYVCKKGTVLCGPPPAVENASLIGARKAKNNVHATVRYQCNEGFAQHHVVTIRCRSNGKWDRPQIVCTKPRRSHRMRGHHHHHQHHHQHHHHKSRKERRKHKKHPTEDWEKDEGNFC
Sequence of CHT (Homo sapiens) (chain, as listed by the source): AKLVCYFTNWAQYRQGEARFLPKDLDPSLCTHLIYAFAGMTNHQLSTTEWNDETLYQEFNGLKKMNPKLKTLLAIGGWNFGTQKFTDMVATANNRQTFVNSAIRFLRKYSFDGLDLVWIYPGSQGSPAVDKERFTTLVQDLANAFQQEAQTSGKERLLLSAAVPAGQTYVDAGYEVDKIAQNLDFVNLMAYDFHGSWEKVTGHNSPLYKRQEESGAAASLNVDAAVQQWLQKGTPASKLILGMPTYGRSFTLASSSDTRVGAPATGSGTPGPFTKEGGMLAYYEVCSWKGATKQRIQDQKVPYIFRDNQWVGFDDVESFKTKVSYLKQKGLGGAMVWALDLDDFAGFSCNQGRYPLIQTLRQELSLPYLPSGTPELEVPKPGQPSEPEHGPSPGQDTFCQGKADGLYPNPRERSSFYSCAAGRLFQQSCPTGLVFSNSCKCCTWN
Sequence of PILRb (Mus musculus), Q2YSF2 (Q2YSF2 entry or part of it): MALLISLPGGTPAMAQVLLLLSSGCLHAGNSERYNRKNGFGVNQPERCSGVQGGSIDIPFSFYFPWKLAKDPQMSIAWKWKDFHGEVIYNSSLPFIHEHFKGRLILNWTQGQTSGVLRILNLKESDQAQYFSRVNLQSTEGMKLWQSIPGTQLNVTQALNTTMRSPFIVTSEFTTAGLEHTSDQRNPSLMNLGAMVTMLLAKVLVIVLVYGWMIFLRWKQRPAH

CHT (Homo sapiens): the “glycan array binding signal (z-score)” value in experiment [1] was -0.177. As for Siglec-8 (Homo sapiens), Q9NYZ4, the “glycan array binding signal (z-score)” value was -0.041 in experiment [2]; 0.376 in [3]; 5.14 in [4]; -0.061 in [5]; -0.415 in experiment [6].

Neurocan (Homo sapiens), O14594: in experiment [2], the “glycan array binding signal (z-score)” value was -0.834. As for MpAFP RI GFP (Marinomonas primoryensis), in [7], the “glycan array binding signal (z-score)” value was 5.77. For the substance C3b (Homo sapiens), P01024, in experiment [8], the “glycan array binding signal (z-score)” value was -0.291. In the case of Avaren (Actinomycete K97), the “glycan array binding signal (z-score)” value in experiment [9] is -0.134.

As to PILRb (Mus musculus), Q2YSF2, in experiment [10], the “glycan array binding signal (z-score)” value is 0.569.
